Results from PubChem BioAssay AID624094 (National Center for Advancing Translational Sciences (NCATS), 2012).
Results filed as inconclusive are left out. The source made the active and inactive calls. The call rests on the fitted dose curve; in most records, active means well fitted inhibition curve with a large enough effect; inconclusive means small, poorly fitted or top-dose-only effect; inactive means flat fitted curve, though single readings scatter.

molecular target: Dual specificity protein kinase CLK4 (Homo sapiens) (UniProt Q9HAZ1); test: Confirmation Assay for Inhibitors of Clk4 (Kinase-Glo Assay): KU probe; conditions: recombinant Clk4, Kinase-Glo ATP luminescence; series mostly up to 76.9 µM
Outline: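 RS repeat peptide (100 uM) and ATP (1 uM) phosphorylated by 25 nM Clk4 (final) in Tris pH 7.5 with MgCl2, EGTA, DTT and Triton X-100. After 4.5 h at room temperature, remaining ATP read as Kinase-Glo luminescence.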

Chain of Dual specificity protein kinase CLK4 (Homo sapiens) (Q9HAZ1 whole entry, looked up): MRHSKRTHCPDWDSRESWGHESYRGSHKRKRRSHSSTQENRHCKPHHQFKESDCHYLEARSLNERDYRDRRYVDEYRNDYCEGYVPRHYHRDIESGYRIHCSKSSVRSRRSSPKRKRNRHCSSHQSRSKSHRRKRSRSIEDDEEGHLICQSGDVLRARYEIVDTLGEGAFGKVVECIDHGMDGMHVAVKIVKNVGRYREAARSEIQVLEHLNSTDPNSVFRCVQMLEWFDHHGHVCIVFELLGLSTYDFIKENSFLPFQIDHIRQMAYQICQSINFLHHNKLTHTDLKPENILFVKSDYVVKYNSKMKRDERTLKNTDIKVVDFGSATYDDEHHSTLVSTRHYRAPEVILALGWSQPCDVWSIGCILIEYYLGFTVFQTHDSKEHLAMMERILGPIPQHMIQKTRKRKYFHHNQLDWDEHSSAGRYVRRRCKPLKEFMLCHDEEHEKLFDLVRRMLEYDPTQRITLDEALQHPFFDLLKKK

Potency, inactive:
Cc1noc(C)c1-c1nccc(NCc2ccc(Cl)c(Cl)c2)n1
Cc1noc(C)c1-c1ncccn1
COc1ccc(CNc2ccnc(-c3ccc(N(C)C)cc3)n2)cc1

Potency, active:
Clc1ccc(CNc2nccc(-c3ccc4c(c3)OCCO4)n2)cc1Cl 116 nM
O=c1cnc2cnc(Nc3ccccc3)nc2n1CCc1ccccc1 184 nM
CC(=O)c1ccc(-c2ccc3ncnc(NCc4ccc(C)o4)c3c2)o1 130 nM
c1cncc(CNc2cc(-c3ccc4c(c3)OCO4)ncn2)c1 6540 nM
Cc1c(-c2ccnc(Nc3cc(Br)cc(C(F)(F)F)c3)n2)sc(=O)n1C 51.9 nM
O=C(O)c1ccc(-c2ccc3ncnc(N4CCOCC4)c3c2)o1 582 nM
Clc1cncc(CNc2ccnc(-c3ccc4c(c3)OCO4)n2)c1 16400 nM
c1nc(NCC2CCCCO2)c2cc(-c3ccc4c(c3)OCO4)ccc2n1 (stereo not drawn) 29.2 nM
c1coc(-c2ccnc(-c3ccc4c(c3)OCO4)n2)c1 8230 nM
COc1cccc(-c2ccnc(NCc3ccc(Cl)c(Cl)c3)n2)c1 3680 nM
Clc1cc(CNc2ccnc(-c3ccc4c(c3)OCO4)n2)ccn1 3680 nM
c1cc(-c2ccoc2)nc(-c2ccc3c(c2)OCO3)n1 4120 nM
CCCN(C)c1ncnc2ccc(-c3ccc4c(c3)OCO4)cc12 58.2 nM
c1nc(NCC2CCCCC2)c2cc(-c3ccc4c(c3)OCO4)ccc2n1 65.4 nM
Clc1ccc(CNc2ccnc(-c3ccc4c(c3)OCO4)n2)cc1Cl 13000 nM
COc1ccc(-c2ccnc(NCc3ccc(Cl)cc3)n2)cc1 184 nM
CCNC(=O)c1ccc(-c2ccc3ncnc(NCC4CCCO4)c3c2)o1 (stereo not drawn) 328 nM
c1cncc(CNc2ccnc(-c3ccc4cn[nH]c4c3)n2)c1 292 nM
c1coc(CNc2ncnc3ccc(-c4ccc5c(c4)OCO5)cc23)c1 46.3 nM
Nc1ncnc2c1c(I)cn2C1OC(CO)C(O)C1O (stereo not drawn) 11.6 nM
Clc1ccc(CNc2cc(-c3ccc4c(c3)OCO4)ncn2)cc1Cl 4630 nM
Clc1ccc(CNc2cc(-c3ccc4c(c3)OCO4)ncn2)cc1 2320 nM
Clc1ccc(CNc2ncncc2-c2ccc3c(c2)OCO3)cc1 5820 nM
Clc1ccc(CNc2ncncc2-c2ccc3c(c2)OCO3)cc1Cl 582 nM
COc1cccc(-c2nccc(NCc3ccc(Cl)c(Cl)c3)n2)c1 14600 nM
